# Only some compounds are listed: those with a hit (about 0.9% of all), similar ones and a draw of the others.
# SRC3 TRFRET art – TR-FRET artefact, counter-screen to PPARgamma/SRC-3 agonist assay | AID 1048 | actives 0.39% (n = 99,000) | TR-FRET ratio at 8 µM | PPARgamma/SRC-3 format; active compounds read high
# PPARg SRC1 recr – promotes SRC-1 coactivator recruitment by human PPARgamma | P37231 | PPARgamma-SRC-1 coactivator recruitment biochemical assay | activation, % at 8 µM | actives 0.41% (n = 200,000); in the data active = activation above about 19%;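 note: 0% = DMSO and 100% = reference agonist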
# Target sequence (P37231 whole entry, looked up): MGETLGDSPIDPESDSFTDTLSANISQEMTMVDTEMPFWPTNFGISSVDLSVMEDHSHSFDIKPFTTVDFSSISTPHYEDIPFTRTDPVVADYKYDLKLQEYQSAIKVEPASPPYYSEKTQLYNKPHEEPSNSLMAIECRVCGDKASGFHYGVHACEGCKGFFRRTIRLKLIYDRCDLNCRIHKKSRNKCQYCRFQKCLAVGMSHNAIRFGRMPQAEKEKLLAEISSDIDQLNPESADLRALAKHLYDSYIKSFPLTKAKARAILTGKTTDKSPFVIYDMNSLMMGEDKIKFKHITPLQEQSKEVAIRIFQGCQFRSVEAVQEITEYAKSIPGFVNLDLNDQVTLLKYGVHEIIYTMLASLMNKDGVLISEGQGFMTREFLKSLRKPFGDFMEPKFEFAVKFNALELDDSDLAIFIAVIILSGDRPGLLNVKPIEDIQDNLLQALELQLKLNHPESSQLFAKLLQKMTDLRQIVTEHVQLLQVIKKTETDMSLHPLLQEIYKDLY
# PPARg SRC3 recr – promotes SRC-3 coactivator recruitment by human PPARgamma; biochemical PPARgamma/SRC-3 coactivator recruitment assay; AID 731; actives 0.26% (n = 200,000); P37231; activation, % at 8 µM; in the data active = activation above about 23%;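 note: 0% = DMSO and 100% = reference agonist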
# SRC1 TRFRET art – flags TR-FRET format artefacts in PPARgamma SRC-1 recruitment agonist screen. TR-FRET ratio at 8 µM. AID 1051. TR-FRET detection artefact counter-screen, emission ratio; active compounds read high. actives 0.34% (n = 99,000); in the data active = TR-FRET ratio above about 2300
# PPARg SRC2 recr – agonists of SRC-2 recruitment by human PPARgamma; PPARgamma LBD-SRC-2 recruitment, biochemical; AID 1032; P37231; actives 0.34% (n = 200,000); activation, % at 8 µM; in the data active = activation above about 22%;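 note: 0% = vehicle and 100% = reference agonist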
# TR-FRET SRC-2 ct – counter-screen for PPARgamma SRC-2 recruitment agonists: TR-FRET artefact; TR-FRET ratio at 8 µM; active compounds read high; actives 0.4% (n = 200,000)
# * hit, by the source's call; x = no result given. Cut-off read from the data, not from the text of the source, unless noted: active = TR-FRET ratio above about 2000; inactive = the rest.
SMILES,SRC3 TRFRET art,PPARg SRC1 recr,PPARg SRC3 recr,SRC1 TRFRET art,PPARg SRC2 recr,TR-FRET SRC-2 ct
Cc1nnc(SCc2ccccc2)n1N,1541,22*,-9,2275,3,1367
CCOc1ccc(-c2nc3scc(-c4cccs4)c3c(=O)[nH]2)cc1,1406,-5,5,1852,1,1534
C=CCn1c(=S)[nH]c2sccc2c1=O,1503,7,0,1985,9,1612
CC(=O)c1ccc(OC2OCCOC2Oc2ccc(C(C)=O)cc2)cc1 (configuration not stated),1473,-4,0,1916,-1,1559
CC(C)c1ccc(C2CC(c3ccc(Br)cc3)=NN2C(N)=S)cc1 (configuration not stated),1878,6,8,2207,7,1708
O=C1Nc2ccc(Cl)cc2C12Nc1ccccc1-c1nnc(SCc3ccccc3F)nc1O2 (configuration not stated),1748,14,11,2406*,18,1786
COc1ccc(C2C(C(C)=O)=C(O)C(=O)N2c2nc3ccccc3s2)cc1OC (configuration not stated),2067*,5,9,1870,16,1810
Cc1ccccc1NC(C)C(=O)N/N=C/c1ccccc1OCc1cccc(Br)c1 (configuration not stated),x,-2,0,x,2,1387
O=C1CCCC/C1=N\Nc1ccc(OCc2ccccc2)cc1,1665,5,3,1704,17,1640
Cc1cc(C)nc(NC(=O)c2c(-c3ccccc3Cl)noc2C)c1,1475,8,0,1896,-2,1527
CC(C)Cn1c(N)c(C(=O)COC(=O)c2ccc([N+](=O)[O-])o2)c(=O)n(C)c1=O,1448,3,5,1937,12,1982*
Cc1ccccc1N=C1NC(=O)/C(=C/c2cccn2-c2cccc(C(=O)O)c2)S1,1487,6,-3,1941,2,1771
CSc1ccc(C(=O)C2CCCN(C(=O)c3csc(C(C)=O)c3)C2)cc1 (configuration not stated),1355,-6,-5,1442,5,1596
O=C(Nc1nc(-c2ccncc2)cs1)c1ccc(S(=O)(=O)N2CCOCC2)cc1,x,5,6,x,-3,1646
OCCN=C1CCCc2c1[nH]c1ccc(Br)cc21,x,19*,12,x,14,1789
Cc1nc2ccccc2c(=O)n1NC(=O)c1ccco1,x,-2,7,x,12,2082*
CCC1CCc2c(sc(NC(=O)C3c4ccccc4Oc4ccccc43)c2C(N)=O)C1 (configuration not stated),1659,0,-2,1957,2,1629
COc1cc(-c2nc(CN3CCN(c4ncccn4)CC3)c(C)o2)ccc1F,1573,4,4,1775,-2,1471
CCOC(=O)c1c(NC(=O)CSc2c[nH]c3ccccc23)sc2c1CCC2,4916*,5,1,1826,-1,1481
O=C(CSc1ccc(Cl)cc1)N/N=C/c1cccnc1,1722,6,-1,1754,2,1603
Cc1c(O)c(CN2CCCC2)cc2c1oc(=O)c1ccccc12,x,3,-3,x,2,1591
COc1ccc(C(=O)NCC(=O)N=Nc2c(O)n(Cc3ccccc3)c3ccccc23)cc1OC,1814,1,6,2056,34*,2099*
Cc1cccn2c(=O)c3cc(C(=O)NCCN4CCOCC4)c(=N)n(CCc4ccccc4)c3nc12,x,7,28*,x,6,1506
COc1cccc(C2(CSc3nnc(-c4cc(OC)c(OC)c(OC)c4)o3)OCCO2)c1,x,0,6,x,8,1574
CN(C)S(=O)(=O)c1cccc(NC(=O)c2cc(-c3cccs3)nc3ccccc23)c1,2449*,0,7,2272,-6,2036*
SMILES,SRC3 TRFRET art,PPARg SRC1 recr,PPARg SRC3 recr,SRC1 TRFRET art,PPARg SRC2 recr,TR-FRET SRC-2 ct
CC1=NNC(=O)C1CC(=O)N/N=C(\C)c1ccco1 (configuration not stated),1454,2,2,2343*,6,1775
c1ccc(CCCCNCC2COc3ccccc3O2)cc1 (configuration not stated),1663,-2,3,1878,8,1532
CCCCNC(=O)CSc1nc2ccccc2c(=O)n1Cc1ccc2c(c1)OCO2,x,3,18,x,190*,5232*
N#CC1=C2SCN(c3ccccc3)CN2C(=O)CC1c1cccs1 (configuration not stated),x,7,18,x,19,2021*
O=C(Cc1c(F)cccc1Cl)Nc1nc2ccccc2s1,1795,2,5,1937,1,1676
Cc1nc(N2CCCCC2)c2c(C)c(C(=O)Nc3cccc(C(F)(F)F)c3)sc2n1,2057*,7,12,2255,14,1762
CC1CCN(C(c2cccs2)c2nnnn2Cc2ccccc2)CC1 (configuration not stated),x,5,3,x,4,1714
